# Test results reported in PMC5540273 (PLoS ONE, 2017).
# Experiments:
# Conditions in all cases: concentration: 1 μM, replicates: in singlicate; n = 1
# [1] = system: T1, PIK4CB
# T1 construct: gene PI4KB
# [2] = system: PIKFYVE
# [3] = system: PIM1
# [4] = system: PIM2
# [5] = system: PIM3
# [6] = system: PIP5K1A
# [7] = system: PIP5K1C
# [8] = system: PIP5K2B
# [9] = system: T2, PIP5K2C
# T2 construct: gene PIP4K2C
# [10] = system: T3, PKAC-alpha
# T3 construct: gene PRKACA
# 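Note: KINOMEscan kinase panel screen.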
structure (smiles),measurement,setting,value
Nc1ncnc2occ(-c3ccc4c(c3)CCN4C(=O)Cc3cc(F)ccc3F)c12 [GSK2645446],%Inh,[1],0%
same,%Inh,[2],0%
same,%Inh,[3],0%
same,%Inh,[4],0%
same,%Inh,[5],0%
same,%Inh,[6],0%
same,%Inh,[7],52%
same,%Inh,[8],0%
same,%Inh,[9],16%
same,%Inh,[10],0%
CCn1c(-c2ccccc2)nc2cnccc21 [SB-733416],%Inh,[1],0%
same,%Inh,[2],40%
same,%Inh,[3],0%
same,%Inh,[4],0%
same,%Inh,[5],0%
same,%Inh,[6],5%
same,%Inh,[7],21%
same,%Inh,[8],0%
same,%Inh,[9],13%
same,%Inh,[10],0%
COc1ccc(Nc2nccc(-c3ccc(NC(=O)c4cc5cc(F)ccc5[nH]4)cc3)n2)cc1 [GSK1229496],%Inh,[1],0%
same,%Inh,[2],0%
same,%Inh,[3],0%
same,%Inh,[4],0%
same,%Inh,[5],0%
same,%Inh,[6],37%
same,%Inh,[7],54%
same,%Inh,[8],17%
same,%Inh,[9],41%
same,%Inh,[10],0%
COc1nccc(-c2c(-c3ccc(F)cc3)ncn2CCCN2CCOCC2)n1 [SB-282852],%Inh,[1],49%
same,%Inh,[2],37%
same,%Inh,[3],7%
same,%Inh,[4],0%
same,%Inh,[5],0%
same,%Inh,[6],12%
same,%Inh,[7],4%
same,%Inh,[8],0%
same,%Inh,[9],8%
same,%Inh,[10],0%
Cl.Cl.Cl.N#Cc1ccc(CCNc2nccc(-c3cccc(CN4CCNCC4)c3)n2)cc1 [GSK2137462],%Inh,[1],26%
same,%Inh,[2],0%
same,%Inh,[3],20%
same,%Inh,[4],0%
same,%Inh,[5],13%
same,%Inh,[6],0%
same,%Inh,[7],0%
same,%Inh,[8],0%
same,%Inh,[9],11%
same,%Inh,[10],13%
Fc1ccc(-c2nn3cccc(F)c3c2-c2ccncc2)cc1 [GW475620],%Inh,[1],0%
same,%Inh,[2],28%
same,%Inh,[3],0%
same,%Inh,[4],0%
same,%Inh,[5],0%
same,%Inh,[6],0%
same,%Inh,[7],28%
same,%Inh,[8],19%
same,%Inh,[9],0%
same,%Inh,[10],11%
Cn1cnc2c(N)ncnc21 [SKF-97623],%Inh,[1],10%
same,%Inh,[2],44%
same,%Inh,[3],5%
same,%Inh,[4],0%
same,%Inh,[5],0%
same,%Inh,[6],30%
same,%Inh,[7],0%
same,%Inh,[8],14%
same,%Inh,[9],33%
same,%Inh,[10],0%
CC(C)c1cc(-c2ccc3c(N)n[nH]c3c2)nc(N)n1 [GSK2250882],%Inh,[1],0%
same,%Inh,[2],0%
same,%Inh,[3],20%
same,%Inh,[4],0%
same,%Inh,[5],15%
same,%Inh,[6],26%
same,%Inh,[7],49%
same,%Inh,[8],36%
same,%Inh,[9],2%
same,%Inh,[10],0%
COc1ccc(Nc2nccc(N3CCC(NC(=O)C(C)c4ccc(Cl)cc4)CC3)n2)cc1 (stereo not drawn) [GSK1379812],%Inh,[1],11%
same,%Inh,[2],0%
same,%Inh,[3],0%
same,%Inh,[4],0%
same,%Inh,[5],2%
same,%Inh,[6],0%
same,%Inh,[7],29%
same,%Inh,[8],63%
same,%Inh,[9],9%
same,%Inh,[10],17%
COc1cccc(NC(=O)Nc2ccc(C)c(-c3ccc(C(=O)Nc4ccncc4)cc3)c2)c1 [GSK1398474],%Inh,[1],0%
same,%Inh,[2],0%
same,%Inh,[3],15%
same,%Inh,[4],0%
same,%Inh,[5],22%
same,%Inh,[6],0%
same,%Inh,[7],0%
same,%Inh,[8],0%
same,%Inh,[9],0%
same,%Inh,[10],17%
NS(=O)(=O)c1cccc(N/C=C2\C(=O)Nc3ccc(S(=O)(=O)Cc4c(Cl)cccc4Cl)cc32)c1 [GSK398099],%Inh,[1],87%
same,%Inh,[2],0%
same,%Inh,[3],0%
same,%Inh,[4],0%
same,%Inh,[5],0%
same,%Inh,[6],0%
same,%Inh,[7],0%
same,%Inh,[8],0%
same,%Inh,[9],1%
same,%Inh,[10],0%
Cc1ccc(NC(=O)Nc2ccccc2)cc1-c1ccc(C(=O)Nc2ccncc2)cc1 [GSK1398471],%Inh,[1],0%
same,%Inh,[2],0%
same,%Inh,[3],9%
same,%Inh,[4],0%
same,%Inh,[5],4%
same,%Inh,[6],0%
same,%Inh,[7],0%
same,%Inh,[8],6%
same,%Inh,[9],0%
same,%Inh,[10],29%
Cn1cncc1C(=O)NC1CCN(c2ccnc(Nc3ccc(F)cc3)n2)C1 (stereo not drawn) [GSK1379717],%Inh,[1],26%
same,%Inh,[2],0%
same,%Inh,[3],15%
same,%Inh,[4],0%
same,%Inh,[5],0%
same,%Inh,[6],0%
same,%Inh,[7],32%
same,%Inh,[8],0%
same,%Inh,[9],20%
same,%Inh,[10],0%
O=c1cc(N2CCOCC2)nc2n(Cc3cccc(Cl)c3Cl)c3ccccc3n12 [GSK2299009],%Inh,[1],0%
same,%Inh,[2],0%
same,%Inh,[3],0%
same,%Inh,[4],0%
same,%Inh,[5],0%
same,%Inh,[6],0%
same,%Inh,[7],17%
same,%Inh,[8],0%
same,%Inh,[9],0%
same,%Inh,[10],0%
CNc1nc(-c2ccc3c(N)n[nH]c3c2)cc(N2C[C@@H](C(=O)NC3CCCCC3)OC[C@H]2C)n1 [GSK2375584],%Inh,[1],0%
same,%Inh,[2],0%
same,%Inh,[3],11%
same,%Inh,[4],0%
same,%Inh,[5],0%
same,%Inh,[6],34%
same,%Inh,[7],54%
same,%Inh,[8],21%
same,%Inh,[9],27%
same,%Inh,[10],5%
FC(F)(F)c1ccccc1-c1cc(-c2c[nH]nc2-c2ccccn2)ccn1 [GW679396],%Inh,[1],0%
same,%Inh,[2],0%
same,%Inh,[3],0%
same,%Inh,[4],0%
same,%Inh,[5],0%
same,%Inh,[6],5%
same,%Inh,[7],32%
same,%Inh,[8],15%
same,%Inh,[9],0%
same,%Inh,[10],0%
O=C(Nc1n[nH]c2nc(-c3ccco3)c(Br)cc12)C1CCN(Cc2ccccc2)C1.O=C(O)[C@H](O)[C@@H](O)C(=O)O (stereo not drawn) [SB-742034],%Inh,[1],14%
same,%Inh,[2],7%
same,%Inh,[3],9%
same,%Inh,[4],5%
same,%Inh,[5],28%
same,%Inh,[6],0%
same,%Inh,[7],0%
same,%Inh,[8],0%
same,%Inh,[9],0%
same,%Inh,[10],10%
COc1cccc(C2=C(Nc3cc(Cl)c(O)c(Cl)c3)C(=O)NC2=O)c1 [SB-390767],%Inh,[1],21%
same,%Inh,[2],0%
same,%Inh,[3],0%
same,%Inh,[4],0%
same,%Inh,[5],0%
same,%Inh,[6],0%
same,%Inh,[7],66%
same,%Inh,[8],15%
same,%Inh,[9],15%
same,%Inh,[10],0%
